H9c2 protect = protects H9c2 cardiomyocytes from peroxide injury; H2O2 injury protection, ATPLite, 2 h; protection from H2O2 cell death, % at 20 µM; 360,000 tested, 0.63% active; AID 588492;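 active means compounds giving at least 50% protection of heart cells from peroxide-induced death in the single-dose screen, raw or plate-pattern-corrected value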;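 further: 0% = DMSO wells with peroxide and 100% = DMSO wells without peroxide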
NTR1 ag = NTR1 (human) agonism | P30989 | NTR1-U2OS beta-arrestin-GFP spot imaging, agonist mode | activation, % at 20 µM | 330,000 tested, 0.17% active | AID 493036;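 active means activation at or above 40% of the spot to cytoplasm intensity ratio, with at least 20 cells analyzed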;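 further: 0% = DMSO without peptide and 100% = 100 nM NTR1 peptide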
Target sequence (P30989 whole entry, looked up): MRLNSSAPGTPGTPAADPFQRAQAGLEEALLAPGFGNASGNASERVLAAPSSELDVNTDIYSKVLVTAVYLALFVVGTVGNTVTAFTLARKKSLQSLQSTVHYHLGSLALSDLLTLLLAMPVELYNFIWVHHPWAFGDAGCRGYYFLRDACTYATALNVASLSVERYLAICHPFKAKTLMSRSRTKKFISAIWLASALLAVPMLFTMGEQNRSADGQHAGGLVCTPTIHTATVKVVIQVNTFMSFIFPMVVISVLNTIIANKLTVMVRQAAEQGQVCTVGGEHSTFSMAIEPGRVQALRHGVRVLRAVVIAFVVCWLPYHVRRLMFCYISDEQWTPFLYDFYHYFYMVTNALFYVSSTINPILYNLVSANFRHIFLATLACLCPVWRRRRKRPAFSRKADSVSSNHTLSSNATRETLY
AHR act = activators of human aryl hydrocarbon receptor | AHR-responsive luciferase reporter cells, luminescence | 320,000 tested, 2.5% active | activation, % at 5 µM | AID 2796 | P35869; in the data active means activation above about 47%;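 further: 0% = vehicle wells and 100% = reference agonist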
AI-2 QS mod = modulates the Vibrio harveyi AI-2 quorum sensing system. Vibrio harveyi JMH597 AI-2 luminescence/OD600 ratio, 9 h; active compounds read low; strain lacks LuxN and CqsS sensors; 0 = neutral-control median. activity change, % at 7.5 µM. 300,000 tested, 0.4% active. AID 2094; in the data active means activity change below about -75%, passing the limit was not always enough;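 further: luminescence divided by OD600 gain over 9 h not by final OD600 alone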
GRIN3A LBD mod = modulators (binders) of human NR3A ligand-binding domain | NR3A LBD differential scanning fluorimetry, Tm shift; 0% = protein alone, 100% = glycine-bound protein | Tm shift relative to glycine control, % at 25 µM | 340,000 tested, 2.5% active;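 active means melting temperature shift of at least 10% of the positive control shift, at one fixed dose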
Mot1-301 SUMO = blocks SUMOylation pathway, rescuing yeast Mot1-301 growth; growth rescue, % at 18.8 µM; 320,000 tested, 1% active; S. cerevisiae Mot1-301 growth rescue, ATP luminescence, 38.5C; percent above DMSO median, 100 means doubled;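 active means every valid replicate shows activation above 250% relative to neutral control wells; inactive means the rest, any valid replicate at or below 250%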;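 further: OY570 slx delta 5 strain wells were the positive control but not used for scaling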
* marks the source's active call; other numbers are inactive results; / = not tested or not shown. A selection: hits, their analogues and other compounds. The true share with any hit is near 6.2%.

SMILES	H9c2 protect	NTR1 ag	AHR act	AI-2 QS mod	GRIN3A LBD mod	Mot1-301 SUMO
Cc1ccc(NC(=O)CCCCCN2C(=O)[C@@H]3Cc4ccccc4CN3C2=O)cc1	-1.4	0.6	-3.0	-1.2	0.7	3.3
CCOc1ccc2nc(NC(=O)c3ccc(S(=O)(=O)N4CCOCC4)cc3)sc2c1	-2.2	7.3	-0.9	11.1	29.3*	58.9
Cc1nc2cc(NS(=O)(=O)c3ccccc3F)ccc2s1	-4.3	-0.5	7.3	8.4	-1.3	6.9
CN(C1CCCCC1)S(=O)(=O)c1cn(C)c(=O)n(C)c1=O	16.1	1.9	0.7	/	-0.3	-7.5
COc1ccc(-c2[nH]c(-c3ccc4c(c3)OCO4)nc2-c2ccccc2)cc1	-35.6	13.7	73.7*	22.6	-1.4	17.5
N#Cc1c(NC(=S)NC(=O)c2ccccc2)sc2c1CCCC2	-3.6	6.4	18.2	2.9	12.2*	51.9
O=C(Nc1cccc(Cl)c1)c1cc(S(=O)(=O)N2CCOCC2)cs1	-10.9	1.5	2.1	21.6	31.1*	-2.2
COc1ccc(-c2ccc3oc(-c4ccsc4)cc3c2)cc1	-2.5	0.8	57.1*	8.7	-0.8	7.5
NS(=O)(=O)c1ccc(N=Nc2c(-c3ccccc3)[nH]n(-c3nc(-c4ccccc4)cs3)c2=O)cc1	10.5	9.5	-3.2	18.5	26.2*	-11.1
COc1ccc(OC)c(-n2nnnc2SCC(=O)NCc2ccc3c(c2)OCO3)c1	-0.7	-0.8	1.8	16.7	10.5*	-7.8
CCCC1(CCC)NC(=O)N(CC(=O)Nc2ccc3c(c2)OCCO3)C1=O	4.2	-0.6	2.5	/	2.0	-38.8
COc1ccc(/C=C2\SC(=S)N(CCC(=O)Nc3ccc(O)cc3)C2=O)cc1	-4.5	1.0	-3.1	13.1	14.6*	-1.3
COc1ccc(/C=N/NC(=O)c2ccncc2)cc1CN1CCOCC1	0.0	-0.5	3.5	4.3	12.2*	-22.3
Cc1ccc(S(=O)(=O)CCC(=O)Nc2nnc(-c3ccc(F)cc3)o2)cc1	11.0	0.6	-1.3	36.3	-1.1	-7.7
COc1ccc(Nc2nc(NN)nc(Nc3ccc(OC)cc3)n2)cc1	28.9	0.7	13.9	11.5	-3.8	-8.3
COc1ccc(-n2c(CNc3ccc(C)cc3)nnc2SCC(=O)Nc2nc(-c3ccccc3)cs2)cc1	-5.5	1.4	-1.1	11.0	-2.3	1.9
c1ccc(-c2nn3c(-c4ccco4)nnc3s2)nc1	80.7*	1.3	-12.8	15.2	-2.3	-24.7
O=C(Nc1cccc(Cl)c1Cl)c1ccc(-c2ccccc2)cc1	-11.0	4.3	65.3*	10.0	-2.1	7.1
COc1cc(OC)cc(-c2nnc(NC(=O)CCS(=O)(=O)c3ccc(C)cc3)o2)c1	17.5	1.8	65.5*	4.0	-2.2	-4.1
Cc1ccc(N2CC(C(=O)N3CCN(Cc4ccc5c(c4)OCO5)CC3)CC2=O)cc1 (stereo unspecified)	1.7	-0.8	-2.0	14.6	0.0	24.6
CCN(Cc1ccccc1)S(=O)(=O)c1ccc(S(=O)(=O)N(Cc2cccc(OC)c2)CC2CCCO2)cc1 (stereo unspecified)	-2.4	0.3	-3.3	/	1.9	12.4
O=C(CSc1nnc(NC(=O)C2CC2)s1)Nc1ccc(F)cc1	-1.0	-3.7	0.8	16.4	13.6*	-1.4
C=CCn1c(O)c(N=NC(=O)OC(C)(C)C)c2ccccc21	-1.6	3.3	30.1	15.7	-3.3	-7.4
CC1=Nc2ccccc2/C1=C\c1nc(-c2ccc(C(F)(F)F)cc2)oc1O	-3.2	-2.8	24.1	13.8	26.8*	-5.3
Cc1ccccc1/C=N/NC(=O)c1cccnc1	7.7	0.0	40.3	9.0	0.5	-12.8
SMILES	H9c2 protect	NTR1 ag	AHR act	AI-2 QS mod	GRIN3A LBD mod	Mot1-301 SUMO
COc1cc(-c2cc3nc(NCCc4ccc(S(N)(=O)=O)cc4)ccn3n2)cc(OC)c1OC	85.8*	/	/	/	/	/
CN(/N=C/c1cc(Cl)ccc1O)C1=NS(=O)(=O)c2ccccc21	-12.5	36.7	-0.7	11.8	11.8*	8.1
NC(=O)c1ccc(NCCc2cccs2)cc1	1.8	/	/	/	/	/
Cc1ccc(C(=O)OCc2nnc(-c3ccccc3)o2)s1	-4.4	2.0	1.4	-55.1	-0.8	3.3
CC(OC(=O)CCCN=C1NS(=O)(=O)c2ccccc21)C(=O)N(C)c1ccccc1 (stereo unspecified)	4.9	-0.9	6.6	-13.2	0.8	0.5
Cc1ccc2c(CN3CCC(C(N)=O)CC3)cc(=O)oc2c1C	-1.6	-0.6	0.2	/	2.0	39.1
